According to paper PMC7862700, “An all-to-all approach to the identification of sequence-specific readers for epigenetic DNA modifications on cytosine”:

Assays:
Assay in all cases: DAPPL (digital affinity profiling via proximity ligation, sequencing); 10 mM Tris-HCl pH 7.5, 50 mM NaCl, 1 mM DTT, 4% glycerol, room temperature, 30 min; GST-TFs on glutathione beads, 16-mer random dsDNA library, 0.1% formaldehyde crosslink after washing; high values mean tight binding
Conditions in all cases: protein: recombinant; tags: N-terminal GST; dsDNA, one strand shown
FLI1 = molecular target: T1, FLI1 (Homo sapiens, UniProt Q01543 1-452)
T1 sequence: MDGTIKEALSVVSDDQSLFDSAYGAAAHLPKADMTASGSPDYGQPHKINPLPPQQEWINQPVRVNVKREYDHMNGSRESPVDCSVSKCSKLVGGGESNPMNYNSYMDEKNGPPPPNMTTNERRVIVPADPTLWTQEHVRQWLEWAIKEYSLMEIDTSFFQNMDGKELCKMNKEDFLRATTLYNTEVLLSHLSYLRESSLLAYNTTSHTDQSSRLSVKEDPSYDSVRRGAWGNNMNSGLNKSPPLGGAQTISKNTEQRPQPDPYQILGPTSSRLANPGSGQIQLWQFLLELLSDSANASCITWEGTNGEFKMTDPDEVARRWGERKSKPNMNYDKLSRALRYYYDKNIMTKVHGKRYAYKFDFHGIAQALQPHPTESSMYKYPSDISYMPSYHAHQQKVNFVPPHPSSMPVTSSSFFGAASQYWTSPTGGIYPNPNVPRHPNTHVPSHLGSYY
Procedure, shortened: (§1)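 After expression in yeast as GST fusions, human transcription factors were bound to glutathione beads, DNA-barcoded and mixed with a tag-only sample. The pools were incubated with 200 nmole of a 16-mer random double-stranded DNA library in Tris/NaCl/DTT/glycerol buffer (30 min, room temperature), washed and crosslinked with 0.1% formaldehyde. Proximity ligation with BsaI/T4 ligase ran for 1 h at 37 °C, before PCR amplification and sequencing on an Illumina NextSeq500. Binding signal is a hexamer's read frequency for a factor divided by its frequency for the tag-only sample.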

ELK1 = molecular target: T2, ELK1 (Homo sapiens, UniProt P19419 1-428)
T2 sequence: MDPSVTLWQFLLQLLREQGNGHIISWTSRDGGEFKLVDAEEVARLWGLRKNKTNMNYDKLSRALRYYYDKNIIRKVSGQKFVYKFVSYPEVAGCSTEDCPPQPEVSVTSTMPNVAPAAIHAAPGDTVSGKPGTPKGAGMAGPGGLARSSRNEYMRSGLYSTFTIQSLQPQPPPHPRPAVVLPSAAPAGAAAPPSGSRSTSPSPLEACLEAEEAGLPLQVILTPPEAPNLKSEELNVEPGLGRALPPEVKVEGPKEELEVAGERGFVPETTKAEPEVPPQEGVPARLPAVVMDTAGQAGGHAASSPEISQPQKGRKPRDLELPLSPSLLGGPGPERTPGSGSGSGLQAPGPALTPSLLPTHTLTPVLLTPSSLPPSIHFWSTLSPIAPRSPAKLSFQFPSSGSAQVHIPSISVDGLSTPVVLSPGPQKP
Procedure, shortened: as §1

GABPA = molecular target: T3, GABPA (Homo sapiens, UniProt Q06546 1-454)
T3 sequence: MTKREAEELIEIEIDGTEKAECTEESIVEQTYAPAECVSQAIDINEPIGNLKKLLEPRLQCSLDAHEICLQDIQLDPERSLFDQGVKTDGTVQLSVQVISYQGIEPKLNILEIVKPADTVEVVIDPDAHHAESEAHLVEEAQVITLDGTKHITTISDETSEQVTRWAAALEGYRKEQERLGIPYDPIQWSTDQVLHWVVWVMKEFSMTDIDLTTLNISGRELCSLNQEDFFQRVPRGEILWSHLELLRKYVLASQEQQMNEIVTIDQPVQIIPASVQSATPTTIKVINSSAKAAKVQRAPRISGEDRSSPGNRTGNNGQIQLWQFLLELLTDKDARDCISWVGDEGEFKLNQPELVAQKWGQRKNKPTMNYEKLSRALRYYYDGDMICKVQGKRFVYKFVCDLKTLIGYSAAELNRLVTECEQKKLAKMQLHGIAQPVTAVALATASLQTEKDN
Procedure, shortened: as §1

ERG = molecular target: T4, ERG (Homo sapiens, UniProt P11308 1-479)
T4 sequence: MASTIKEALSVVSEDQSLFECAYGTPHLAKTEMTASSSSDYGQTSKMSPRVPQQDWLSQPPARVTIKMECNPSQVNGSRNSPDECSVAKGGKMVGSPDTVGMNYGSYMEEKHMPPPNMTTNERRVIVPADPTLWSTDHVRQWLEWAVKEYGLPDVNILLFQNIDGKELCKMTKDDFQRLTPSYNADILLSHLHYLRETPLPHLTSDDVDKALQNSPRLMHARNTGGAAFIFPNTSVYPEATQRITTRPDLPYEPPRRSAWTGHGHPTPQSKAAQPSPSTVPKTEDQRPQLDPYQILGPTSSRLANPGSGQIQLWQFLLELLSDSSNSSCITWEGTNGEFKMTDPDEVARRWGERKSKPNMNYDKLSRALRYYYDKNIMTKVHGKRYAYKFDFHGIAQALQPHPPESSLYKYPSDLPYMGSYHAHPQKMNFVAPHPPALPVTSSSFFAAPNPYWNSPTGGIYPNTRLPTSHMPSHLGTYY
Procedure, shortened: as §1

ELF1 = ELF1 (Homo sapiens, UniProt P32519 1-619)
ELF1, sequence (P32519 whole entry): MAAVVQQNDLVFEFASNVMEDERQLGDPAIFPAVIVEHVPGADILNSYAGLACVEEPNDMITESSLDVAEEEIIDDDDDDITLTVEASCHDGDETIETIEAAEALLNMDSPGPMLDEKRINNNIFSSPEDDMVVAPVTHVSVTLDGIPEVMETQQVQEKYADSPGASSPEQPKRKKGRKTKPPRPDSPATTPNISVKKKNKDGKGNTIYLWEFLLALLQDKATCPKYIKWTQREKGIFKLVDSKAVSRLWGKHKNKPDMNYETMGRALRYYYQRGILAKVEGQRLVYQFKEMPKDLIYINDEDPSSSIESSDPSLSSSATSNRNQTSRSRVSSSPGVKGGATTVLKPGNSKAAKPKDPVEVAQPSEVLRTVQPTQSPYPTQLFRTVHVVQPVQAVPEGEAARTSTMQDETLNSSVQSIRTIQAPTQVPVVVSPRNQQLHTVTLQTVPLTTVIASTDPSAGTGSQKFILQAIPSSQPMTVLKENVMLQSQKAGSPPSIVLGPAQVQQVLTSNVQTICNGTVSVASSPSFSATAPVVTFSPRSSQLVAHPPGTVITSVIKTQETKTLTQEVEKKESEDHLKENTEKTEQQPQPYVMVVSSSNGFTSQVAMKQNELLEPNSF
Procedure, shortened: as §1

EHF = molecular target: T5, EHF (Homo sapiens, UniProt Q9NZC4 1-300)
T5 sequence: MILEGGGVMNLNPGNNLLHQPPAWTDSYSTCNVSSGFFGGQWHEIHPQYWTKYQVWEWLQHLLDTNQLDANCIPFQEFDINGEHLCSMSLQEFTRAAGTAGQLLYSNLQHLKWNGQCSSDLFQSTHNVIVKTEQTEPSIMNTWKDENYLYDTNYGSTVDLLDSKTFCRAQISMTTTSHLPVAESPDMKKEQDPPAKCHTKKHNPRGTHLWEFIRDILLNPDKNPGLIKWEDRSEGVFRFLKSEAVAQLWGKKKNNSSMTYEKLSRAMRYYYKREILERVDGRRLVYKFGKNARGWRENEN
Procedure, shortened: as §1

SPI1 = SPI1 (Homo sapiens, UniProt P17947 1-270)
Procedure, shortened: as §1

SPIB = SPIB (Homo sapiens, UniProt Q01892 1-262)
SPIB, sequence (Q01892 whole entry): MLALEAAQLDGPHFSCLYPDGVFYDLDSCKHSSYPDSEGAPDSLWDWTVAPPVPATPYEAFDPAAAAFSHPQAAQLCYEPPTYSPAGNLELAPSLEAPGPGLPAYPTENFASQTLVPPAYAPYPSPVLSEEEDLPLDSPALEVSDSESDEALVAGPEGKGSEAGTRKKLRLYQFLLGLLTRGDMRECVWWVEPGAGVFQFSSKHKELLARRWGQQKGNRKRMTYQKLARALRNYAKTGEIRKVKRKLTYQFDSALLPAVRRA
Procedure, shortened: as §1

ELK3 = molecular target: T6, ELK3 (Homo sapiens, UniProt P41970 1-407)
T6 sequence: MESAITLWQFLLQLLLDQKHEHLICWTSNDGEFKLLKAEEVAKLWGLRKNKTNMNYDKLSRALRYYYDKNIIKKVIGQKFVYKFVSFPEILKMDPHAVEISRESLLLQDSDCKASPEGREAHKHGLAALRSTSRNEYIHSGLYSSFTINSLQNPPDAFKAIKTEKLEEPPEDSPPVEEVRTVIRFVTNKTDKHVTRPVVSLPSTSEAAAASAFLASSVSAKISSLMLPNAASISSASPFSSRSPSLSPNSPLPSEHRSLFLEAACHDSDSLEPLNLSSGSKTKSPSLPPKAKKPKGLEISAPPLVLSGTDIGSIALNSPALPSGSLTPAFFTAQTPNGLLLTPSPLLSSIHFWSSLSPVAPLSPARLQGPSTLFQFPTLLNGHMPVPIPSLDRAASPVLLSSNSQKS
Procedure, shortened: as §1

Row | Sequence | binding signal (FLI1) | binding signal (ELK1) | binding signal (GABPA) | binding signal (ERG) | binding signal (ELF1) | binding signal (EHF) | binding signal (SPI1) | binding signal (SPIB) | binding signal (ELK3)
1 | CCCGGA | 2.74 fold enrichment (6-mer frequency, TF over GST control) | 2.61 fold enrichment (6-mer frequency, TF over GST control) | 2.61 fold enrichment (6-mer frequency, TF over GST control) | 2.99 fold enrichment (6-mer frequency, TF over GST control) | 2.87 fold enrichment (6-mer frequency, TF over GST control) | 2.95 fold enrichment (6-mer frequency, TF over GST control) | 2.47 fold enrichment (6-mer frequency, TF over GST control) | 3.06 fold enrichment (6-mer frequency, TF over GST control) | 2.85 fold enrichment (6-mer frequency, TF over GST control)
2 | CCGCCC | 1.33 fold enrichment (6-mer frequency, TF over GST control) | 1.39 fold enrichment (6-mer frequency, TF over GST control) | 1.27 fold enrichment (6-mer frequency, TF over GST control) | 1.29 fold enrichment (6-mer frequency, TF over GST control) | 1.35 fold enrichment (6-mer frequency, TF over GST control) | 1.29 fold enrichment (6-mer frequency, TF over GST control) | 1.17 fold enrichment (6-mer frequency, TF over GST control) | 1.19 fold enrichment (6-mer frequency, TF over GST control) | 1.48 fold enrichment (6-mer frequency, TF over GST control)
3 | ATAAAG | 1.01 fold enrichment (6-mer frequency, TF over GST control) | 1.01 fold enrichment (6-mer frequency, TF over GST control) | 1.05 fold enrichment (6-mer frequency, TF over GST control) | 1.12 fold enrichment (6-mer frequency, TF over GST control) | 1.06 fold enrichment (6-mer frequency, TF over GST control) | 1.11 fold enrichment (6-mer frequency, TF over GST control) | 1.21 fold enrichment (6-mer frequency, TF over GST control) | 1.1 fold enrichment (6-mer frequency, TF over GST control) | 1.12 fold enrichment (6-mer frequency, TF over GST control)
4 | CAAATG | 1.11 fold enrichment (6-mer frequency, TF over GST control) | 1.16 fold enrichment (6-mer frequency, TF over GST control) | 1.08 fold enrichment (6-mer frequency, TF over GST control) | 1.16 fold enrichment (6-mer frequency, TF over GST control) | 1.22 fold enrichment (6-mer frequency, TF over GST control) | 1.1 fold enrichment (6-mer frequency, TF over GST control) | 1.25 fold enrichment (6-mer frequency, TF over GST control) | 1.13 fold enrichment (6-mer frequency, TF over GST control) | 1.09 fold enrichment (6-mer frequency, TF over GST control)
5 | TACCGG | 1.52 fold enrichment (6-mer frequency, TF over GST control) | 1.55 fold enrichment (6-mer frequency, TF over GST control) | 1.52 fold enrichment (6-mer frequency, TF over GST control) | 1.77 fold enrichment (6-mer frequency, TF over GST control) | 1.53 fold enrichment (6-mer frequency, TF over GST control) | 1.67 fold enrichment (6-mer frequency, TF over GST control) | 1.43 fold enrichment (6-mer frequency, TF over GST control) | 1.61 fold enrichment (6-mer frequency, TF over GST control) | 1.56 fold enrichment (6-mer frequency, TF over GST control)
6 | CGTTAC | 1.17 fold enrichment (6-mer frequency, TF over GST control) | 1.09 fold enrichment (6-mer frequency, TF over GST control) | 1.08 fold enrichment (6-mer frequency, TF over GST control) | 1.11 fold enrichment (6-mer frequency, TF over GST control) | 1.12 fold enrichment (6-mer frequency, TF over GST control) | 1.14 fold enrichment (6-mer frequency, TF over GST control) | 1.27 fold enrichment (6-mer frequency, TF over GST control) | 1.11 fold enrichment (6-mer frequency, TF over GST control) | 1.21 fold enrichment (6-mer frequency, TF over GST control)
7 | CCACAA | 1.2 fold enrichment (6-mer frequency, TF over GST control) | 1.14 fold enrichment (6-mer frequency, TF over GST control) | 1.25 fold enrichment (6-mer frequency, TF over GST control) | 1.09 fold enrichment (6-mer frequency, TF over GST control) | 1.21 fold enrichment (6-mer frequency, TF over GST control) | 1.08 fold enrichment (6-mer frequency, TF over GST control) | 1.22 fold enrichment (6-mer frequency, TF over GST control) | 1.07 fold enrichment (6-mer frequency, TF over GST control) | 1.34 fold enrichment (6-mer frequency, TF over GST control)
8 | TCCTTA | 1.6 fold enrichment (6-mer frequency, TF over GST control) | 1.38 fold enrichment (6-mer frequency, TF over GST control) | 1.57 fold enrichment (6-mer frequency, TF over GST control) | 1.55 fold enrichment (6-mer frequency, TF over GST control) | 1.66 fold enrichment (6-mer frequency, TF over GST control) | 1.71 fold enrichment (6-mer frequency, TF over GST control) | 1.78 fold enrichment (6-mer frequency, TF over GST control) | 1.7 fold enrichment (6-mer frequency, TF over GST control) | 1.4 fold enrichment (6-mer frequency, TF over GST control)
